Source: PubChem BioAssay (NCATS)
Values without a mark were called inactive. Records with an inconclusive call do not appear. The source made the active and inactive calls. Unless noted, calls follow the shape of the dose curve; as a rule, active = well fitted curve in either direction with a large enough effect (not every such curve was filed as active); inconclusive = small, poorly fitted or top-dose-only effect, or another doubt; inactive = flat fitted curve, though single readings scatter.

Key:
[1] = target: Lysosomal acid glucosylceramidase (Homo sapiens) (UniProt P04062); test: Glucocerebrosidase-p2 (AID 348; in the data active = potency below about 10 µM; also: potency is read from the fitted curve at half-maximal effect); conditions: purified GBA, blue fluorogenic substrate, 40 min
Sequence of Lysosomal acid glucosylceramidase (Homo sapiens) (P04062 whole entry, looked up): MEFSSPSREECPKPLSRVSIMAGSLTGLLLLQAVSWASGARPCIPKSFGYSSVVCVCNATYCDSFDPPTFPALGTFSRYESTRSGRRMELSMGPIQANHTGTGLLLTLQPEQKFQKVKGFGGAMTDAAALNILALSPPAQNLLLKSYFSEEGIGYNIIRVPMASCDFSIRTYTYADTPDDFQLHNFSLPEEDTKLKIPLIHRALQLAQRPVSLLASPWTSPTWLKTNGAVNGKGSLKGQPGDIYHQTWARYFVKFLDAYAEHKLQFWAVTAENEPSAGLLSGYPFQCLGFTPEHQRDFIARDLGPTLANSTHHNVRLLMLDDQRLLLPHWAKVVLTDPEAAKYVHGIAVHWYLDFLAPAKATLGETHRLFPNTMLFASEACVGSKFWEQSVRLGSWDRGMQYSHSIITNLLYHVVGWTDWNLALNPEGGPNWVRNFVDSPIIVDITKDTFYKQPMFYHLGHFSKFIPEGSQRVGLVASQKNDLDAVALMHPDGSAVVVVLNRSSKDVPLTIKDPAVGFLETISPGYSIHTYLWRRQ
Summary of the method: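 Compounds titrated from 0.6 nM upwards against 0.2 nM enzyme in pH 5.9 citric acid/KH2PO4, taurocholate, tween-20; blue fluorogenic substrate 80 uM, 40 min room temperature, stopped and read Ex 365/Em 440 for AC50.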

[2] = AP1 Signaling Pathway (AID 357); conditions: ME-180 AP-1-bla reporter, EGF-induced, beta-lactamase ratio, 5 h; at 7.69 µM (top of the series) unless noted;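 also: ME-180 reporter cells stimulated with EGF at its EC50 level; % is scaled to controls: 0 for no effect and ±100 for the full control effect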
Summary of the method: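 In this screen, ME-180 cells in Opti-MEM with 0.5% dialyzed FBS received EC50 EGF and compound titrations for 5 h. AP-1 reporter beta-lactamase was detected via CCF4 ratio, giving AC50 for positive and negative modulators.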

[3] = Stat Signaling Pathway (AID 446); conditions: ME-180 SIE beta-lactamase reporter, IL-6 stimulated, 5 h; at 7.69 µM (top of the series) unless noted;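 also: ME-180 cervical cancer cells given 40 pM IL-6 alongside compound; SIE-controlled beta-lactamase reporter measured as 460/530 nm FRET emission ratio; % is scaled to controls: 0 for no effect and ±100 for the full control effect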
Summary of the method: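 Screening format detects activators and inhibitors alike: ME-180 SIE-bla cells stimulated at 40 pM IL-6 for 5 hrs with compound, then dual-emission beta-lactamase read at 405 nm excitation.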

[4] = target: Glucocorticoid receptor (Homo sapiens) (UniProt P04150); test: GR-GFP Redistribution (AID 450;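 active = compounds whose dose series gives a full or clear partial fitted curve of increased nuclear translocation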; also: potency is read from the fitted curve at half-maximal effect); conditions: U2OS GR-GFP nuclear translocation, laser cytometry, 2 h
Sequence of Glucocorticoid receptor (Homo sapiens) (P04150 whole entry, looked up, the tested form may be a part): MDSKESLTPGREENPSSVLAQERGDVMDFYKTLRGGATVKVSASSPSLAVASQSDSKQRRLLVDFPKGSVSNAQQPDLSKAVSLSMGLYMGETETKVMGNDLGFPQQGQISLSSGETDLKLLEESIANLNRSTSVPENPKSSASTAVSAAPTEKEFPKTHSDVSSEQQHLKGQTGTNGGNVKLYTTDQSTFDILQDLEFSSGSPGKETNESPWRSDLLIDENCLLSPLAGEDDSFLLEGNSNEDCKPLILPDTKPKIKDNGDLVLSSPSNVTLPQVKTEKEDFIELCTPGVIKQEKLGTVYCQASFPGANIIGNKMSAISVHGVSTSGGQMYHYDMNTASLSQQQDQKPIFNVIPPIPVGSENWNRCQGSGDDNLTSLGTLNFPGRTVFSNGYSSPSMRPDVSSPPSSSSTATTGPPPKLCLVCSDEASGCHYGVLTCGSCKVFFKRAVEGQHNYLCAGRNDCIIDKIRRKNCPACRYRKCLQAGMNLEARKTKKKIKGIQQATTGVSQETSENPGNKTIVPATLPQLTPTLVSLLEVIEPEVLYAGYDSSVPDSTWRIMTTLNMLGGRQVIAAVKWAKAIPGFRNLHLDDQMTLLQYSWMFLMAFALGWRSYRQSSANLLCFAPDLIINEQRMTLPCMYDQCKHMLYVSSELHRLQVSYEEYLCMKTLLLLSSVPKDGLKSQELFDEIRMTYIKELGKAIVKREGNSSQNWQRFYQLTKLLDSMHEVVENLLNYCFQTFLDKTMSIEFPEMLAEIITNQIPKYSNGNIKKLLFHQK

[5] = target: Glucocorticoid receptor (Homo sapiens) (UniProt P04150); test: GR-EFC Redistribution (AID 451; calls by dose curve; also: potency is read from the fitted curve at half-maximal effect); conditions: CHO-K1 GR-EFC translocation, beta-gal luminescence, 2 h
Summary of the method: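 CHO-K1 cells expressing nuclear EA and GR-ED fragments of b-gal; compounds titrated up to 46 uM final, 2 h at 37 C. GR nuclear translocation read as complemented b-gal luminescence after 1 h RT detection.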

[6] = target: Mitogen-activated protein kinase 10 (Mus musculus) (UniProt Q61831); test: JNK3 AlphaScreen Assay (AID 530); conditions: JNK3 lysate, c-Jun phosphorylation; series mostly up to 11.4 µM;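 also: kinase came from lysate of stimulated human HepG2 cells; signal reports phosphorylation of biotinylated GST-cJun 1-79 at Ser73 with 10 µM ATP; % is scaled to controls: 0 for no effect and ±100 for the full control effect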
Summary of the method: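 qHTS format: compounds tested as titrations against IL-1beta/TNF-alpha-activated HepG2 lysate JNK3 with biotin-GST-cJun substrate and 10 uM ATP at room temperature. Loss of anti-phospho-cJun AlphaScreen signal indicates inhibition.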

[7] = target: 3',5'-cyclic-AMP phosphodiesterase 4B (Homo sapiens) (UniProt Q07343); test: qHTS Assay for Inhibitors of PDE-IV (AID 607; active = well fitted activation curve with a large enough effect in the main read-out, with a control signal flat, not every such curve was filed as active; also: % of control where 0% means no effect); conditions: HEK293 ACTOne CNG channel cells, membrane potential fluorescence; series mostly up to 22.9 µM
Sequence of 3',5'-cyclic-AMP phosphodiesterase 4B (Homo sapiens) (Q07343 whole entry, looked up): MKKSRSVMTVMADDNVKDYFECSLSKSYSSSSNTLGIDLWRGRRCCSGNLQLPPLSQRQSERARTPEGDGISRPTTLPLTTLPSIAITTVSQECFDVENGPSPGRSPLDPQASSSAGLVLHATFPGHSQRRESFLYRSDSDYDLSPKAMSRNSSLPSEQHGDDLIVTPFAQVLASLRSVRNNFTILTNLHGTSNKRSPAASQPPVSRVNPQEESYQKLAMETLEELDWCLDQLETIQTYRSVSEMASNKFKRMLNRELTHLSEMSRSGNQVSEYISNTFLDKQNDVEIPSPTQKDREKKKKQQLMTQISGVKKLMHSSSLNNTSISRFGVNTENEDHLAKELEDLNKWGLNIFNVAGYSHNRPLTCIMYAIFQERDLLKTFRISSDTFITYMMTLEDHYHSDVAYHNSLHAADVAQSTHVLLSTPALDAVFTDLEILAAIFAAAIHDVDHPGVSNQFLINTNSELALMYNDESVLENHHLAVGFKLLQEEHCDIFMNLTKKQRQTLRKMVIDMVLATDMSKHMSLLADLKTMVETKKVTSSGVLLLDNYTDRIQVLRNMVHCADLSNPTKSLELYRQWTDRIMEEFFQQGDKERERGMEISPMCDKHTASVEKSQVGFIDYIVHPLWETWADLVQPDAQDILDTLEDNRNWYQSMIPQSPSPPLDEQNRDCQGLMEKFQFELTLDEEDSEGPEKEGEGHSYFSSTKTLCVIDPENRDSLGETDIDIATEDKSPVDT
Summary of the method: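 The readout is membrane depolarisation from a cAMP-sensing CNG channel, detected with a potential dye at ex 535/em 590. Cells were HEK293-derived (endogenous PDE-IV) at 1000 cells/well, titrated up to 22.9 uM final.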

[8] = target: Cytochrome P450 2D6 (Homo sapiens) (UniProt P10635); test: qHTS Assay for Inhibitors and Substrates of Cytochrome P450 2D6 (AID 891; active = well fitted inhibition curve with a large enough effect; also: potency is read from the fitted curve at half-maximal effect; nearly all actives have a fitted effect of over 60% in size); conditions: recombinant CYP2D6, luciferin-ME EGE luminescence; series mostly up to 11.4 µM
Sequence of Cytochrome P450 2D6 (Homo sapiens) (P10635 whole entry, looked up): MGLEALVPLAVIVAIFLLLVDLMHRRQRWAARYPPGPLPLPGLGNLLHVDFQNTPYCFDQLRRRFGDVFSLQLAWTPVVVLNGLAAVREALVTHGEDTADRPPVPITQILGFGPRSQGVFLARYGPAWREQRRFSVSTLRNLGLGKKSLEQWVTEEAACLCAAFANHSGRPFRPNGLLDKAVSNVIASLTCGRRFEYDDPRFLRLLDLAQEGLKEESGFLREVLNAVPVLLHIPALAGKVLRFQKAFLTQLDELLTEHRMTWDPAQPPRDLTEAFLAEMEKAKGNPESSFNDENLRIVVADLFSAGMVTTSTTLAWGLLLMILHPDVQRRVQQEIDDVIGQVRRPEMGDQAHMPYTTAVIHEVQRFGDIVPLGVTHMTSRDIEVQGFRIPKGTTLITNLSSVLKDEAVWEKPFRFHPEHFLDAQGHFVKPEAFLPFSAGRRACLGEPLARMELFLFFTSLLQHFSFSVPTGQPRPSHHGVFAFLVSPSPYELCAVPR
Summary of the method: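 Human CYP2D6 (5 nM) with 30 uM Luciferin-ME EGE (at Km) in 100 mM KPO4, compound preincubated 10 min, then NADPH regeneration system for 60 min at room temperature. Luciferin read by luminescence; normalized to 1.43 uM quinidine.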

SMILES | Potency [1] [µM] | activity change, negative = inhibition [2] [%] | activity, negative = inhibition [3] [%] | Potency [4] [µM] | Potency [5] [µM] | Potency [6] | Potency [7] | Potency [8]
C[N@@+]1(Cc2ccc(Cl)c(Cl)c2)CCC[C@@H]1c1ccc[n+](Cc2ccc(Cl)c(Cl)c2)c1 | > 11.4 | -3.2 | -0.293 | > 46 | > 9.22 | inactive | inactive | 3160 nM (active)
c1ccc(CN2CC[C@@H](CNc3ncnc4ccccc34)C2)cc1 | > 11.4 | 3.93 | 8.92 | > 46 | > 9.22 | inactive | inactive | 794 nM (active)
O[C@@H](c1cc(-c2ccc(Cl)cc2)nc2ccccc12)[C@@H]1CCCCN1 | > 11.4 | -7.25 | -6.67 |  | > 9.22 | inactive | inactive | 631 nM (active)
CC1(C)COCN1COC1CCCCC1 | > 11.4 | -2.54 |  | > 46 | > 9.22 | inactive | inactive | 
O=C1C[C@H]2OCC=C3CN4CC[C@@]5(C(=O)O)[C@H](N1)[C@H]2[C@H]3C[C@H]45 | > 11.4 | 1.86 | -5.3 | > 46 |  | inactive | inactive | 
